How the values were obtained:
Experiment in all cases: log2 ratio of Biotin-Ahx-Ub-VS probe labelling (fragment/DMSO); higher = less target engagement (more negative = stronger competition), active = hit call of the paper (q ≤ 0.05, log2 ratio ≤ -1)
Details in all cases: compound concentration: 200 uM; treatment time: 3 h
ALG13 = molecular target: T1, ALG13 (UniProt Q9NP73)
T1 sequence (whole entry): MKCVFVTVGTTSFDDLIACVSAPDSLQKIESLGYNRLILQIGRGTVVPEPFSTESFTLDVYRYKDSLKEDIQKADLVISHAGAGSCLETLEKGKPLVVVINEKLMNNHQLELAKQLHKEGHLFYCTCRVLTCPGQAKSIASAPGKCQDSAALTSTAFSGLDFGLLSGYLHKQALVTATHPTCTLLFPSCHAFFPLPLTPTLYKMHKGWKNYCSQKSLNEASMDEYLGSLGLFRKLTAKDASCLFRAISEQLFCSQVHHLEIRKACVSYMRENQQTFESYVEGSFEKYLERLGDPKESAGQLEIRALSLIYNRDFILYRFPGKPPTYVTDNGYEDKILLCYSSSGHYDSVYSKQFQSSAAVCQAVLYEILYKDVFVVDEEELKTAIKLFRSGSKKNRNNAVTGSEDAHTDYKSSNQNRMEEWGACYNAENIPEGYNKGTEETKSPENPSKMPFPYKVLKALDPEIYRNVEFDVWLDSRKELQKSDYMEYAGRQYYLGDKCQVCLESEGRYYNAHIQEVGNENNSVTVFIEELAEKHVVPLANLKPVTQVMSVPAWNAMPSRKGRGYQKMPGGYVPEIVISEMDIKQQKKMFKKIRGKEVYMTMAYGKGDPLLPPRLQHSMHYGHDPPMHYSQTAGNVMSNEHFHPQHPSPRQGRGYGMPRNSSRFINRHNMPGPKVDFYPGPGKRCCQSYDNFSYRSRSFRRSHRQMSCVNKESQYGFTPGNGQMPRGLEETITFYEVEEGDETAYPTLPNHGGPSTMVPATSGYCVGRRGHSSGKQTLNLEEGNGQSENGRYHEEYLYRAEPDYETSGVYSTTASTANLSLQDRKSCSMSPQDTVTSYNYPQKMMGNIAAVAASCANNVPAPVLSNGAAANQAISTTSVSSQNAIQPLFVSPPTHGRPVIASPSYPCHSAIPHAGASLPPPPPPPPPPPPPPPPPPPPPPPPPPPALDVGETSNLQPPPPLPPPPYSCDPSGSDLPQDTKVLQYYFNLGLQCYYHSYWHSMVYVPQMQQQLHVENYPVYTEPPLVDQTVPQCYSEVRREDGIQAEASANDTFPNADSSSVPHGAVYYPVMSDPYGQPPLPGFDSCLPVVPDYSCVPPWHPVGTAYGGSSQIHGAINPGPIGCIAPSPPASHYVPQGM
Method in brief: (§1)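 HEK293T lysate (495 µg per sample, in Tris/CHAPS/IGEPAL buffer with protease inhibitors) was treated in triplicate with fragment at 200 µM or with DMSO for 3 h. It was then treated with Biotin-Ahx-Ub-VS (0.5 µM final) for 1 h. Labelled DUBs were NeutrAvidin-enriched, digested with LysC and trypsin, and run by diaPASEF LC-MS/MS. Spectronaut label-free quantities were global-median-normalised. Values are average log2 ratios fragment/DMSO by unpaired t-test, using proteins with ≥2 unique peptides.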

ATXN3 = ATXN3 (UniProt P54252)
Method in brief: as §1

BAP1 = molecular target: T2, BAP1 (UniProt Q92560)
T2 sequence (whole entry): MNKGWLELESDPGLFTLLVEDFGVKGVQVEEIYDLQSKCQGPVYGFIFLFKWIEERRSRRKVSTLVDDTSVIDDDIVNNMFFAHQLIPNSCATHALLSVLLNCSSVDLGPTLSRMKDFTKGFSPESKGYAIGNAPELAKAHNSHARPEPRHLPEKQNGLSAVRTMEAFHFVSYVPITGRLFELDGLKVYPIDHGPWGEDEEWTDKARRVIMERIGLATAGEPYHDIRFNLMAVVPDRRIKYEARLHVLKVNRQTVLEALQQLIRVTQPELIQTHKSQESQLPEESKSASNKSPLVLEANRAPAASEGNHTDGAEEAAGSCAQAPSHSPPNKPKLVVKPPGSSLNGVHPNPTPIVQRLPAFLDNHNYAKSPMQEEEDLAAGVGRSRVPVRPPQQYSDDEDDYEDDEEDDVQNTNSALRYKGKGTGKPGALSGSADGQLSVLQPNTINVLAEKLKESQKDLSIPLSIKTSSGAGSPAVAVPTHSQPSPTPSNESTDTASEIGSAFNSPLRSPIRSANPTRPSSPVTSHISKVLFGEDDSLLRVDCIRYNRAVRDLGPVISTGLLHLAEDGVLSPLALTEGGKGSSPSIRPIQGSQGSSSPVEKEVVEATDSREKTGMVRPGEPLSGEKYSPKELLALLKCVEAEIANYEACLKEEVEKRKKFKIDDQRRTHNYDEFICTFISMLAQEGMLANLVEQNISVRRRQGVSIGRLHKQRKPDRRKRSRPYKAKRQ
Method in brief: as §1

EIF3F = EIF3F (UniProt O00303)
Method in brief: as §1

EIF3H = EIF3H (UniProt O15372)
Method in brief: as §1

FAM105A = molecular target: T3, FAM105A (UniProt Q9NUU6)
T3 sequence (whole entry): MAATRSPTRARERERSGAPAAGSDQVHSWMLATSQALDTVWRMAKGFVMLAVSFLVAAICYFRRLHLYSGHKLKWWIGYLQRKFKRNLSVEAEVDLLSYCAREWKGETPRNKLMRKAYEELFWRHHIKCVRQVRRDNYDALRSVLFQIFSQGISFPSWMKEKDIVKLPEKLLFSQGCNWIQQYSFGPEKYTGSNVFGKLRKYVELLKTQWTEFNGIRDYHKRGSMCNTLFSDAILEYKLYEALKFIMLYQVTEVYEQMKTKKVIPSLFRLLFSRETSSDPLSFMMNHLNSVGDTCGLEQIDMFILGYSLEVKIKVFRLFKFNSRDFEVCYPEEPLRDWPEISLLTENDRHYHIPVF
Method in brief: as §1

OTUB1 = OTUB1 (UniProt Q96FW1)
Method in brief: as §1

OTUD4 = molecular target: T4, OTUD4 (UniProt Q01804)
T4 sequence (whole entry): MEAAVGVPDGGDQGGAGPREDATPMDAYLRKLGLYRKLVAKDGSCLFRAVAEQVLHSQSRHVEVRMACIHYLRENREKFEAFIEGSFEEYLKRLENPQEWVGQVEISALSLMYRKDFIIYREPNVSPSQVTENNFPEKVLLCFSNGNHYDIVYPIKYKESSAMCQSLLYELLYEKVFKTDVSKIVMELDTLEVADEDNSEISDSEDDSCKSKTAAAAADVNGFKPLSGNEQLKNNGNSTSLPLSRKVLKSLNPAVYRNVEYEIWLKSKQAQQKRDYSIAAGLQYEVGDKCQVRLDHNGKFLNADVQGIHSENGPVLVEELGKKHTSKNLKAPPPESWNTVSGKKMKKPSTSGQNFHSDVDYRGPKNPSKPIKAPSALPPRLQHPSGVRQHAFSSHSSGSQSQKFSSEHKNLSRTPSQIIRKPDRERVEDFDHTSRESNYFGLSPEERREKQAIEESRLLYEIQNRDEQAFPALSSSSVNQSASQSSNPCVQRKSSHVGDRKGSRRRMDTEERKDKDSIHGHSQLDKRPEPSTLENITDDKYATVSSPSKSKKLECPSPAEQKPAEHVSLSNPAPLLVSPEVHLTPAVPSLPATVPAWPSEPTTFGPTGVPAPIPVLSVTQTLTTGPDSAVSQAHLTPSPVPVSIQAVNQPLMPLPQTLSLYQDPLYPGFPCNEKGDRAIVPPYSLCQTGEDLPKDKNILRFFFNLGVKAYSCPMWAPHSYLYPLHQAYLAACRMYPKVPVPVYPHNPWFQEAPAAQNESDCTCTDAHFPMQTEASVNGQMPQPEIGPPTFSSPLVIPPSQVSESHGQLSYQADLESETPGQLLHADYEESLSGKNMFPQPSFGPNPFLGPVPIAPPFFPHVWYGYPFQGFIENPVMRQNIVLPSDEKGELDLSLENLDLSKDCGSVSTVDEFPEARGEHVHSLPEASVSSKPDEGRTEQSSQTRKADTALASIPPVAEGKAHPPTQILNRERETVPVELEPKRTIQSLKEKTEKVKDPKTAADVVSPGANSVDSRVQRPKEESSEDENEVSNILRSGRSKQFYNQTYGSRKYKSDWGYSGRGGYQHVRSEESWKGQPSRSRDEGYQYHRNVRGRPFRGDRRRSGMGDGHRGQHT
Method in brief: as §1

OTUD5 = molecular target: T5, OTUD5 (UniProt Q96G74)
T5 sequence (whole entry): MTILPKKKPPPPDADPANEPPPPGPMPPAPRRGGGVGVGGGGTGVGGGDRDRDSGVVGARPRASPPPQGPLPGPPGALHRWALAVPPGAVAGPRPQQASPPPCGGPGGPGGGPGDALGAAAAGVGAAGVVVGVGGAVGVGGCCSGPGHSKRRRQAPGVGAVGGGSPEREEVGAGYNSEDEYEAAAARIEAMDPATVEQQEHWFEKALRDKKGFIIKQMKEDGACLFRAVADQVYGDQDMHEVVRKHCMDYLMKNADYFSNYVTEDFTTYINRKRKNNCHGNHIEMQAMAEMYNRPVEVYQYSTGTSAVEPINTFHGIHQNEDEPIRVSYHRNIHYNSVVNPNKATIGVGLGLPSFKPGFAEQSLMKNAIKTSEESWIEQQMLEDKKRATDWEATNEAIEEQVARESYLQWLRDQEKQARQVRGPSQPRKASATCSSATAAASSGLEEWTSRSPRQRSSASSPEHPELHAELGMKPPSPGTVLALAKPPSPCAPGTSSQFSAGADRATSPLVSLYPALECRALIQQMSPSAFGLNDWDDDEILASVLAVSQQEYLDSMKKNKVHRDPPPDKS
Method in brief: as §1

Measured: log2 ratio of Biotin-Ahx-Ub-VS probe labelling

Chain of OTUB1 (Q96FW1 whole entry): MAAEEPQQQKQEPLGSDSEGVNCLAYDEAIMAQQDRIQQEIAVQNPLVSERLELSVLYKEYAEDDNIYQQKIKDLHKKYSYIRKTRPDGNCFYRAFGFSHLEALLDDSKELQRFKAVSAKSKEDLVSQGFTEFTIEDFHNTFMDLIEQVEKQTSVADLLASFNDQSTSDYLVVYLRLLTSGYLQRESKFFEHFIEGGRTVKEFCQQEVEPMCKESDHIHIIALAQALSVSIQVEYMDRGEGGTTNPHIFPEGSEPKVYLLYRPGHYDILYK
Chain of EIF3F (O00303 whole entry): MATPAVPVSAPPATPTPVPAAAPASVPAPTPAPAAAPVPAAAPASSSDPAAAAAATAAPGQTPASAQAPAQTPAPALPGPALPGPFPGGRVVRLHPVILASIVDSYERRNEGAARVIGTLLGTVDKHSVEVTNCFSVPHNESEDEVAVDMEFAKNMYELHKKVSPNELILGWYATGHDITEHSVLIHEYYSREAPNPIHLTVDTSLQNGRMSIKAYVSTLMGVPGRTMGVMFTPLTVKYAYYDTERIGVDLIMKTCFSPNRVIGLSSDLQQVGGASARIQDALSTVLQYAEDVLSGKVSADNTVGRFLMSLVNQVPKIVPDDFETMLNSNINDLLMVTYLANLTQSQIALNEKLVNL
Chain of ATXN3 (P54252 whole entry): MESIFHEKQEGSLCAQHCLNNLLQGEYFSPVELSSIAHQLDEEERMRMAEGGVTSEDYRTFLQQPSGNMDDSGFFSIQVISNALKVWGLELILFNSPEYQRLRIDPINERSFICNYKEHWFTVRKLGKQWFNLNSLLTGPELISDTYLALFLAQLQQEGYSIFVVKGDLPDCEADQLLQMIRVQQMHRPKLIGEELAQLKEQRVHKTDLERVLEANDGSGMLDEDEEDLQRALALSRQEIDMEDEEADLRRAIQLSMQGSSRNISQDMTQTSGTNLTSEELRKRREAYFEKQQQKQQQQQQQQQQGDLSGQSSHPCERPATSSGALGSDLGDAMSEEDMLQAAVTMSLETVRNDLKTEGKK
Chain of EIF3H (O15372 whole entry): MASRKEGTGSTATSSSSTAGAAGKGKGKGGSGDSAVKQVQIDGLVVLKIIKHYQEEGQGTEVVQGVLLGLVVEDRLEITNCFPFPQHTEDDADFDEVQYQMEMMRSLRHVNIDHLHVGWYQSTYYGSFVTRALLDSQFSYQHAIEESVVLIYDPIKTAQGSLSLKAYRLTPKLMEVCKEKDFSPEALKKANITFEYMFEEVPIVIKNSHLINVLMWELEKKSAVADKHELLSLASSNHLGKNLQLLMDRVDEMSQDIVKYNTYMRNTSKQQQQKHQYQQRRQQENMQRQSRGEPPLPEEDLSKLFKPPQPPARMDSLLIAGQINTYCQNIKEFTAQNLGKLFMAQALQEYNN

CN(Cc1nc2ccccc2[nH]1)C(=O)CCl.Cl
inactive: ALG13 0.0974 | ATXN3 -0.483 | BAP1 -0.482 | EIF3F -0.447 | EIF3H 0.225 | FAM105A -0.213 | OTUB1 -0.189 | OTUD4 0.0195 | OTUD5 -0.483

— the supplement of paper PMC11732987, “Enantioselective OTUD7B fragment discovery through chemoproteomics screening and high-throughput optimisation” (Communications Chemistry, 2025)
